According to the supplement of paper PMC7380943:

test system: CLZ3 (HCA2 human fibroblast dual HR-NHEJ reporter); test: HR repair efficiency (tdTomato+ cells) relative to control (log10 fold); higher = more homologous recombination; settings: 5 µM; doxycycline 0.5 ug/mL
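Further: compound given one day before doxycycline, which switches on I-SceI endonuclease expression to create double-strand breaks within the integrated reporter.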

| Compound | HR repair efficiency (log10) |
| --- | --- |
| CCCCCCCCCCCCCCCC(=O)O [Palmitic Acid] | 0.0657 |
| O=c1c(O[C@@H]2O[C@H](CO)[C@@H](O)[C@H](O)[C@H]2O)c(-c2ccc(O)cc2)oc2cc(O)cc(O)c12 [Astragalin] | 0.0112 |
| O=C(/C=C/c1ccc(O)c(O)c1)O[C@H](Cc1ccc(O)c(O)c1)C(=O)O [Rosmarinicacid] | -0.328 |
| C[C@H]1O[C@H](O[C@@H]2[C@@H](O)[C@H](OCCc3ccc(O)c(O)c3)O[C@H](CO[C@H]3OCC(O)(CO)[C@@H]3O)[C@H]2OC(=O)/C=C/c2ccc(O)c(O)c2)[C@@H](O)[C@@H](O)[C@@H]1O (stereo not given in full) [Forsythoside B] | 0.076 |
| C=C(C)[C@H](CC=C(C)C)Cc1c(O)cc(OC)c2c1O[C@H](c1ccc(O)cc1O)CC2=O [Kurarinone] | 0.0158 |
| COc1cccc(OC)c1C(=O)OCc1cc(O)ccc1O[C@@H]1O[C@H](CO)[C@@H](O)[C@H](O)[C@H]1O [Curculigoside] | 0.0401 |
| COc1cc2ccc(=O)oc2cc1OC [Scoparone] | 0.0853 |
| O=c1c(-c2ccc(O)cc2)coc2c([C@@H]3O[C@H](CO)[C@@H](O)[C@H](O)[C@H]3O)c(O)ccc12 [Puerarin] | 0.038 |
| CN[C@@H](C)[C@H]1[C@H](O)C[C@@]2(C)[C@@H]3CC[C@H]4C(C)(C)[C@@H](NC)CC[C@@]45C[C@@]35CC[C@]12C [Cyclovirobuxine D] | 0.0389 |
| O=c1cc(-c2ccc(O[C@@H]3O[C@H](CO)[C@@H](O)[C@H](O)[C@H]3O)cc2)oc2cc(O)c([C@@H]3O[C@H](CO)[C@@H](O)[C@H](O)[C@H]3O[C@@H]3OC[C@H](O)[C@H](O)[C@H]3O)c(O)c12 [Vaccarin] | -0.086 |
| CC(/C=C/C=C(\C)C(=O)O[C@@H]1O[C@H](CO)[C@@H](O)[C@H](O)[C@H]1O)=C\C=C\C=C(C)\C=C\C=C(/C)C(=O)O[C@@H]1O[C@H](CO[C@@H]2O[C@H](CO)[C@@H](O)[C@H](O)[C@H]2O)[C@@H](O)[C@H](O)[C@H]1O [Crocin Ii] | 0.0485 |
| O=C(O)/C=C/c1ccc(O)cc1 [P-Coumaric Acid] | 0.212 |
| COC(=O)c1ccc(O)cc1 [Methylparaben] | 0.0479 |
| O=C(O)c1cc(O)c2c(c1)[C@@H]([C@H]1c3cc(C(=O)O)cc(O)c3C(=O)c3c(O[C@@H]4O[C@H](CO)[C@@H](O)[C@H](O)[C@H]4O)cccc31)c1cccc(O[C@@H]3O[C@H](CO)[C@@H](O)[C@H](O)[C@H]3O)c1C2=O [Sennoside B] | 0.0301 |
| O=c1c(O[C@@H]2O[C@H](CO)[C@H](O)[C@H](O)[C@H]2O)c(-c2ccc(O)c(O)c2)oc2cc(O)cc(O)c12 [Hyperoside] | -0.00424 |
| COc1ccc(-c2oc3c(CC=C(C)C)c(O[C@@H]4O[C@H](CO)[C@@H](O)[C@H](O)[C@H]4O)cc(O)c3c(=O)c2O[C@@H]2O[C@@H](C)[C@H](O)[C@@H](O)[C@H]2O)cc1 [Icariine] | -0.0902 |
| C=C1CCC[C@]2(C)C[C@@H]3OC(=O)C(C)=C3C[C@@H]12 [Atractylenolide Ii] | 0.118 |
| COC(=O)C1=CO[C@@H](O[C@@H]2O[C@H](CO)[C@@H](O)[C@H](O)[C@H]2O)[C@H]2[C@@H]1[C@H](O)C[C@]2(C)O [Shanzhiside methylester] | 0.314 |
| CC1=C[C@]2(O)O[C@@]3(CC2=C(C)C)[C@@H](C)CC[C@@H]13 [Curcumenol] | 0.132 |
| CN1Cc2c(ccc3c2OCO3)[C@@]2(C)[C@@H](O)Cc3cc4c(cc3[C@@H]12)OCO4 [Corynoline] | -0.201 |

| Compound | HR repair efficiency (log10) |
| --- | --- |
| C=CCc1ccc(O)c(OC)c1 [Eugenol] | -0.0172 |
| CC(C)=CCC[C@](C)(O[C@@H]1O[C@H](CO)[C@@H](O)[C@H](O)[C@H]1O)[C@H]1CC[C@]2(C)[C@@H]1[C@H](O)C[C@@H]1[C@@]3(C)CC[C@H](O)C(C)(C)[C@@H]3[C@@H](O[C@@H]3O[C@H](CO)[C@@H](O)[C@H](O)[C@H]3O[C@@H]3O[C@@H](C)[C@H](O)[C@@H](O)[C@H]3O)C[C@]12C [Ginsenoside Re] | -0.0179 |
| O=C(/C=C/c1ccc(O)c(O)c1/C=C/c1ccc(O)c(O)c1)O[C@H](Cc1ccc(O)c(O)c1)C(=O)O [Salvianolic Acid A] | 0.0119 |
| COc1cc(O)c2c(=O)c(O[C@@H]3O[C@H](CO)[C@@H](O)[C@H](O)[C@H]3O)c(-c3ccc(O[C@@H]4O[C@H](CO)[C@@H](O)[C@H](O)[C@H]4O)cc3)oc2c1 [Complanatoside] | -0.0658 |
| COc1cc(-c2coc3cc4c(c(OC)c3c2=O)OCO4)cc(OC)c1OC [Irisflorentin] | 0.0727 |
| O=C1c2c(O)cccc2C([C@@H]2O[C@H](CO)[C@@H](O)[C@H](O)[C@H]2O)c2cc(CO)cc(O)c21 (stereo not given in full) [Barbaloin] | 0.119 |
| CC(C)[C@@H](C)/C=C/[C@@H](C)[C@H]1CC[C@H]2C3=CC=C4C[C@@H](O)CC[C@]4(C)[C@H]3CC[C@]12C [Ergosterol] | 0.141 |
| COc1cc2c(c(OC)c1OC)-c1c(cc3c(c1OC)OCO3)C[C@H](C)[C@@](C)(O)C2 [Schizandrol B] | -0.132 |
| Oc1ccc2c(c1)OC[C@]1(O)Cc3cc(O)c(O)cc3[C@H]21 [Brazilin] | -0.00638 |
| C[C@H](N)C(=O)O [Alanine] | -0.14 |
| O=c1c(O)c(-c2cc(O)c(O)c(O)c2)oc2cc(O)cc(O)c12 [Myricetin] | 0.02 |
| C=C1C[C@@]23CC[C@H]4[C@@](C)(CCC[C@@]4(C)C(=O)O[C@@H]4O[C@H](CO)[C@@H](O)[C@H](O)[C@H]4O)[C@@H]2CC[C@]1(O[C@@H]1O[C@H](CO)[C@@H](O)[C@H](O)[C@H]1O[C@@H]1O[C@H](CO)[C@@H](O)[C@H](O)[C@H]1O)C3 [Stevioside] | 0.296 |
| O=C(/C=C/c1ccc(O)c(O)c1)O[C@@H]1CC(O)(C(=O)O)C[C@@H](OC(=O)/C=C/c2ccc(O)c(O)c2)C1O (stereo not given in full) [Isochlorogenic acid A] | 0.0109 |
| COc1ccc(-c2cc(=O)c3c(O)c(OC)c(O)cc3o2)cc1 [Pectolinarigenin] | -0.0222 |
| CC1(C)[C@@H](O)CC[C@]2(C)[C@H]3C(=O)C=C4[C@@H]5C[C@@](C)(C(=O)O)CC[C@]5(C)CC[C@@]4(C)[C@]3(C)CC[C@@H]12 [Glycyrrhetinic Acid] | 0.158 |
| CCCCCCCCCC(=O)CC(O)S(=O)(=O)O (stereo not given) [Sodium Houttuyfonate] | 0.102 |
| C=C1CC[C@@H]2[C@](C)(CO)[C@H](O)CC[C@@]2(C)[C@H]1C/C=C1\C=COC1=O [Dehydroandrographolide] | 0.116 |
| COc1ccc(-c2oc3cc(OC)c(OC)c(O)c3c(=O)c2OC)cc1O [Vitexicarpin] | -0.203 |
| CC(C)(O)CCc1c(O)cc(O)c2c(=O)c(O)c(-c3ccc(O)cc3)oc12 [Noricaritin] | -0.128 |
| C[N+](C)(C)C[C@H](O)CC(=O)[O-] [L-Carnitine] | 0.0663 |
